# Activity calls are given as the source filed them.
# Legend:
# [1] = system: Plasmodium falciparum Sir2 (PF13_0152, Sir2A); assay: pfSir2 binders on small-molecule microarrays, primary screen, biochemical, small-molecule microarray, 635 nm fluorescence (AID 1098); settings: small-molecule microarray binding, fluorescence 635 nm; higher = more signal;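 further: score merges spot fluorescence intensity with its signal-to-noise ratio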
# [2] = small-molecule microarray binders of probe aDKK1, primary screen, biochemical, biotinylated probe, 635/667 nm fluorescence (AID 1099); settings: higher = more signal;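 further: score merges 667nm spot fluorescence with signal to noise across triplicate slides; reference of the scale not given here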
# [3] = small-molecule microarray binders of probe aCHRDL2, primary screen, biochemical, biotinylated probe, 635/667 nm fluorescence (AID 1100); settings: higher = more signal
# [4] = splicing luciferase reporter signal modulators, primary screen, spliceosome inhibition project, cell-based, HEK293, splice +/- reporter (AID 1101); settings: luminescence, 24 h, higher = more signal, called active from +8 up or from −8 down;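 further: HEK293 cells carrying a splicing-competent luciferase reporter gene; test concentration not given here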
# [5] = molecular target: Fibroblast growth factor 10 (Homo sapiens) (UniProt O15520); assay: FGF10 binders on small-molecule microarrays, primary screen, biochemical, small-molecule microarray, 635 nm fluorescence (AID 1102); settings: FGF10 binding, fluorescence 635 nm, higher = more signal
# Chain of Fibroblast growth factor 10 (Homo sapiens) (O15520 whole entry, looked up): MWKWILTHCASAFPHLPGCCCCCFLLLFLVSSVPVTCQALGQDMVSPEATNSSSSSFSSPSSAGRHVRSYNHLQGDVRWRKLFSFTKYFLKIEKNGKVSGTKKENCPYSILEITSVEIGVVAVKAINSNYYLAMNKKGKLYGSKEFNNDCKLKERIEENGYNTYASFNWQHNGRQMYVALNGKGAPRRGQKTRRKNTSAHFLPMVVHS
# [6] = system: glycogen synthase kinase-3 (GSK3A per assay name; protocol says GSK3B); assay: GSK3 binders on small-molecule microarrays, primary screen, biochemical, small-molecule microarray, 635 nm fluorescence, GSK3A (AID 1103); settings: small-molecule microarray binding, fluorescence 635 nm; higher = more signal; further: the record names both GSK3A and GSK3B
# [7] = molecular target: Epidermal growth factor receptor (Homo sapiens) (UniProt P00533); assay: EGFR binders on small-molecule microarrays, primary screen, biochemical, small-molecule microarray, 635 nm fluorescence (AID 1104); settings: EGFR binding, higher = more signal;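 further: score merges 667 nm emission intensity with spot signal to noise over triplicate slides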
# Chain of Epidermal growth factor receptor (Homo sapiens) (P00533 whole entry, looked up): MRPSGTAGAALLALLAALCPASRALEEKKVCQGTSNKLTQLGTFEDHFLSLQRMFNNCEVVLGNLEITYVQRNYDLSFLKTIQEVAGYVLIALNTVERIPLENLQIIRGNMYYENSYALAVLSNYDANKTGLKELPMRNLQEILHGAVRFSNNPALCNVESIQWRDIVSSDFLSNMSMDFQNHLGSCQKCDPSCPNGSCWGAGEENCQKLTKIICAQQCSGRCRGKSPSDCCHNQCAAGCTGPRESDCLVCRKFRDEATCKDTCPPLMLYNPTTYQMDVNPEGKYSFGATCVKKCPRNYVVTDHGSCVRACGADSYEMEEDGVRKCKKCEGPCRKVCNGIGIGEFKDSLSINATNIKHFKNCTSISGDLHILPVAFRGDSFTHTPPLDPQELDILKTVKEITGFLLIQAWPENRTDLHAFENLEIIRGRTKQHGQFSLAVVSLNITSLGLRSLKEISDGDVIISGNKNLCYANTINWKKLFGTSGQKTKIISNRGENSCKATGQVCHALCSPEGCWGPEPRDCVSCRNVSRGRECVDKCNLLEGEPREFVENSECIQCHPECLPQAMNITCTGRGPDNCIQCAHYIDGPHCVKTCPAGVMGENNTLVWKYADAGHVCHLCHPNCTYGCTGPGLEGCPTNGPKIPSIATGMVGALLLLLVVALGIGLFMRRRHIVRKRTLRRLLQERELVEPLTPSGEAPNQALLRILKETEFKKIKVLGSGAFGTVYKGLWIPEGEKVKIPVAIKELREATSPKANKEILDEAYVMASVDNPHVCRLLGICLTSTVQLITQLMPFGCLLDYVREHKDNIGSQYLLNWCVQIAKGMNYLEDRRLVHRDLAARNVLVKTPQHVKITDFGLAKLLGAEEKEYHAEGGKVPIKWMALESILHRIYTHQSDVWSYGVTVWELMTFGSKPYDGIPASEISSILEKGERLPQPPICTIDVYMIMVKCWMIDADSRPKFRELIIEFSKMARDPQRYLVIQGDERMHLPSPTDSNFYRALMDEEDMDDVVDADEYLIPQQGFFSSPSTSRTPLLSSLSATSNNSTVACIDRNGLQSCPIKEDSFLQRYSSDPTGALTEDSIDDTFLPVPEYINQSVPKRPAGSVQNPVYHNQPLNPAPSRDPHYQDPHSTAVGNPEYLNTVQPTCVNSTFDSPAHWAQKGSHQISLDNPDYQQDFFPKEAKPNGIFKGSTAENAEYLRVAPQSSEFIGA
# [8] = molecular target: Follistatin-related protein 3 (Homo sapiens) (UniProt O95633); assay: FSTL3 binders on small-molecule microarrays, primary screen, biochemical, small-molecule microarray, 635 nm fluorescence (AID 1105); settings: FSTL3 binding, higher = more signal;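 further: score merges emission near 667 nm and signal to noise per printed spot across three slides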
# Chain of Follistatin-related protein 3 (Homo sapiens) (O95633 whole entry, looked up): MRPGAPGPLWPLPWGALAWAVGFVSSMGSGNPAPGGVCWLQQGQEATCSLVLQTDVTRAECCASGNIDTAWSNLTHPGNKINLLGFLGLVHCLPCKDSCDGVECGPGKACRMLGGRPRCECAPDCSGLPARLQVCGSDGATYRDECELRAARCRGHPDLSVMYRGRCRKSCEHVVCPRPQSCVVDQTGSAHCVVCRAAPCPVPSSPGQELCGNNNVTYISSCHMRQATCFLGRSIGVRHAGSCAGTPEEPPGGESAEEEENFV
# [9] = molecular target: Dickkopf-related protein 1 (Homo sapiens) (UniProt O94907); assay: DKK1 binders on small-molecule microarrays, primary screen, biochemical, small-molecule microarray, 635 nm fluorescence scan (AID 1106); settings: DKK1 binding, higher = more signal;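 further: score merges emission near 667 nm with signal to noise over three replicate slides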
# Chain of Dickkopf-related protein 1 (Homo sapiens) (O94907 whole entry, looked up): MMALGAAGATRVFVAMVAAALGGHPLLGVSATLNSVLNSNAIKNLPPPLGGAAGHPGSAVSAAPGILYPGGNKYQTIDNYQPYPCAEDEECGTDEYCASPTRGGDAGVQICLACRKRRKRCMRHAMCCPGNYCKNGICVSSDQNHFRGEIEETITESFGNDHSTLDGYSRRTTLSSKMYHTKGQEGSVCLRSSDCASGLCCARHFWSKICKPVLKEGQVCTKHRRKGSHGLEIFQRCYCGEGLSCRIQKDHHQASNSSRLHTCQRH
# [10] = system: Inhibin beta A chain (activin A); assay: INHBA (activin A) binders on microarrays, primary screen, biochemical, small-molecule microarray, 635 nm fluorescence scan (AID 1107); settings: small-molecule microarray binding, higher = more signal;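 further: mouse activin A protein probed at 4.33 µg/mL on printed slides; score merges bound-protein fluorescence near 667 nm with spot signal-to-noise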
Compound,composite z-score [1],composite z-score [2],composite z-score [3],z-score [4],composite z-score [5],composite z-score [6],composite z-score [7],composite z-score [8],composite z-score [9],composite z-score [10]
CC(C)C(=C=CC[C@H](O)c1ccc(OCCO)cc1)CCO,1.42,0.0229,0.0152,0.0477 (inactive),0.835,0.145,0.0098,0.842,0.296,0.943
C=CCOC(=O)[C@@H]1[C@H]2C(=O)O[C@H](c3ccccc3)[C@H](c3ccccc3)N2[C@H](c2ccc(OCCOC(=O)[C@@H]3C[C@@H]4C(=O)NCC(=O)N4[C@@H]3c3ccc(O)cc3)cc2)[C@@]12C(=O)Nc1ccc(I)cc12,0.924,-0.485,-0.201,-0.603 (inactive),0.912,1.29,0.715,1.22,0.82,0.0932
C=CC(=C)[C@H]1Oc2ccccc2S(=O)(=O)N2CCC[C@@H]12,-0.0608,-0.144,-0.0159,-0.629 (inactive),-0.249,-0.486,0.0976,-0.0111,0.317,1.07
C=C(/C(=C/C[C@H](OC(C)=O)c1ccccc1OCCO)c1cnc2ccccc2c1)C(C)C,1.55,0.955,-0.269,0.0118 (inactive),0.53,0.311,-0.306,1.04,0.304,1.87
O=C1c2ccccc2[C@](Cc2ccccc2I)(C(=O)NCCN2CCOCC2)[C@H](c2ccc(CO)cc2)N1C1CCCCC1,0.979,1.04,0.77,0.821 (inactive),0.82,1.3,0.499,1.24,0.941,0.821
CCCC[C@@H]1C[C@H]1[C@@H](NC(=O)C(C)(C)C)c1ccc(C(F)(F)F)cc1,-0.0923,0.767,1.44,-2.95 (inactive),-1.23,-0.266,-1.76,-1.63,-1.61,0.328
COCCOC(=O)N1C(=O)[C@@]2(c3ccccc31)[C@H](c1ccc(O)cc1)N1[C@H](c3ccccc3)[C@H](c3ccccc3)OC(=O)[C@H]1[C@@H]2C(=O)Nc1nc2ccccc2s1,1.39,-0.0358,-0.167,-1.3 (inactive),0.724,1.05,0.252,0.542,0.39,0.0446
C=C(C)[C@@H]1CC=C(C(O)C2C=CC3C(=O)N(C)C(=O)C3N2Nc2ccccc2)CC1 (stereo not given in full),0.433,0.344,0.581,1.98 (inactive),1.03,1.03,0.928,1.42,1.11,1.43
[N-]=[N+]=Nc1ccccc1[C@H]1OC(c2ccc(OCCCO)cc2)=N[C@@]1(CCS(=O)(=O)c1ccccc1)C(=O)NCC(O)CO (stereo not given in full),1.47,0.766,0.95,-0.662 (inactive),1.24,0.933,-0.214,0.505,-0.415,0.899
C[C@H]1C2[C@H](Cc3ccccc3)NC(=O)[C@]23C(=O)N[C@H](Cc2ccccc2)C(=O)N2CCC[C@H]2C(=O)NC/C=C\C/C=C/C3[C@@H]2O[C@]12C (stereo not given in full),0.901,-0.0646,-0.19,-0.925 (inactive),0.428,-0.298,-0.0282,0.801,0.299,0.946
O=C1O[C@H](c2ccccc2)[C@H](c2ccccc2)N2[C@H]1[C@@H](C(=O)N1CCCCCCC1)[C@]1(C(=O)Nc3ccc(C#CC4=CCCCC4)cc31)[C@H]2c1ccc(OCCO)cc1,1.87,2.63,1.36,-1.68 (inactive),1.46,1.36,1.68,1.66,2.4,1.88
C[N+](C)(C)CCCCNC(=O)[C@H]1C[C@H]2C(=O)N3CCC[C@H]3C(=O)N2[C@H]1c1cccc(OCCO)c1,0.501,0.0086,0.314,0.717 (inactive),0.489,-0.415,-0.142,1.14,1.32,1.08
C[C@H]1NC(=O)[C@@]23C(=O)N[C@@H](Cc4ccccc4)C2[C@H](C)[C@@]2(C)O[C@H]2C3/C=C/C/C=C\CNC(=O)[C@@H]2CCCN2C1=O (stereo not given in full),0.466,-0.192,-0.575,0.856 (inactive),0.861,0.365,0.283,0.891,0.296,0.947
COc1ccc(C#Cc2ccc3c(c2)[C@]2(C(=O)N3)[C@H](C(=O)Nc3nc4ccccc4s3)[C@H]3C(=O)O[C@H](c4ccccc4)[C@H](c4ccccc4)N3[C@@H]2c2ccc(O)cc2)cc1,1.15,1.06,0.144,-0.444 (inactive),1.43,1.25,0.516,1.48,0.63,1.09
O=C1O[C@@H](c2ccccc2)[C@@H](c2ccccc2)N2[C@@H](c3ccccc3OCCO)[C@]3(C(=O)Nc4ccc(C#CC5=CCCCC5)cc43)[C@@H](C(=O)N3CCCCCCC3)[C@H]12,2.01,2.94,1.63,-1.06 (inactive),1.54,1.39,1.81,1.75,2.56,1.8
COC(=O)[C@H](Cc1ccccc1)N1CC2=C[C@@H](C3CC3)n3c(=O)n(C)c(=O)n3[C@H]2[C@@H]1[C@@H](O)Cc1ccccc1,0.711,-0.412,-0.5,-0.515 (inactive),0.617,0.658,0.217,0.868,0.312,0.289
COCCOC(=O)N1C(=O)[C@@]2(c3cc(C#CCNC(N)=O)ccc31)[C@H](C(=O)Nc1nc3ccccc3s1)[C@H]1C(=O)O[C@H](c3ccccc3)[C@H](c3ccccc3)N1[C@@H]2c1ccc(OCCO)cc1,-0.112,0.92,0.795,-0.239 (inactive),1.11,0.755,0.373,0.963,1.15,0.542
C#C[C@H](O[Si](C#Cc1ccc(Oc2ccccc2)cc1)(C(C)C)C(C)C)c1ccccc1,1.39,0.629,0.0024,-0.855 (inactive),0.406,0.639,0.144,0.563,-0.0522,-0.0811
O=C1O[C@@H](c2ccccc2)[C@@H](c2ccccc2)N2[C@@H](c3ccccc3OCCO)[C@]3(C(=O)Nc4ccccc43)[C@@H](C(=O)Nc3nc4ccccc4s3)[C@H]12,1.02,1.05,0.0859,-1.86 (inactive),1.23,1.02,0.383,0.799,0.287,0.33
COCCCNC(=O)[C@@H]1c2ccccc2C(=O)N(Cc2ccccc2Cl)[C@H]1c1ccc(CO)cc1,0.471,0.167,0.199,0.5 (inactive),0.629,1.17,0.245,0.715,0.412,0.975
O=C(OCc1ccccc1)C1=CCC2c3[nH]c4ccccc4c3C(=O)C1N2S(=O)(=O)c1ccccc1[N+](=O)[O-] (stereo not given),1.42,0.332,0.381,-0.00197 (inactive),1.33,1.32,0.727,1.42,0.109,0.618
CCCCCN1CC=CC23O[C@@H]4/C=C\CCC(C)OC(=O)C4[C@H]2C(=O)N(C(C)CO)[C@@H]3C1=O (stereo not given in full),-0.472,-0.225,-0.327,0.304 (inactive),0.171,0.0131,-0.601,-0.0103,-0.23,0.908
